# Results from PubChem BioAssay (EPA / NIEHS).
# Records with an inconclusive call do not appear. More than one record can exist for a structure, and the calls need not agree. Active and inactive are the calls of the source. How the source made its calls: active means hit-call score of the fitted dose curve at least 0.9, where 1 is the maximum; inconclusive means response in the unintended direction; inactive means score below 0.9.
# Key:
# [1] = target: Luciferin 4-monooxygenase (Photinus pyralis) (UniProt P08659); assay: CCTE_Simmons_QuantiLum_inhib_2: CCTE's Firefly Luciferase Inhibition Assay, Simmons Lab (AID 2283767);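 on AC50: potency for inhibitors that lower luciferase luminescence relative to DMSO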
# Chain of Luciferin 4-monooxygenase (Photinus pyralis) (P08659 whole entry, looked up): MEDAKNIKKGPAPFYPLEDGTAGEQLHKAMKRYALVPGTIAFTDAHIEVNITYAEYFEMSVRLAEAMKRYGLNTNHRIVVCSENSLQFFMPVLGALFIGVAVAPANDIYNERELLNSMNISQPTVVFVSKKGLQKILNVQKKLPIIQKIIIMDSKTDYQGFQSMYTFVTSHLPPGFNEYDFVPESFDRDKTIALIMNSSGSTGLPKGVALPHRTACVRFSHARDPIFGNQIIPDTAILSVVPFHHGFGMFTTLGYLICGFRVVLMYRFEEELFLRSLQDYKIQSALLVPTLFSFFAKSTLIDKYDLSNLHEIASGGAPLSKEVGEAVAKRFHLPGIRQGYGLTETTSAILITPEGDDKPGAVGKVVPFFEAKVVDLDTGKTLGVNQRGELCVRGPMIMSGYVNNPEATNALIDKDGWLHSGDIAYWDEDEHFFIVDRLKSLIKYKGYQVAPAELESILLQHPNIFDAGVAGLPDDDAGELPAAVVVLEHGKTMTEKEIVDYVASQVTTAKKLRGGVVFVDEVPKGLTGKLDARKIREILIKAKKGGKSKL
# In short: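 Recombinant firefly luciferase (5 ng/well, 200 mM potassium phosphate with 1 mg/ml BSA) was exposed to 8 concentrations from 5 nM to 87.5 uM (final, 0.5% DMSO) for 30 min at 37C in the dark. Loss of luminescence versus DMSO was read after injecting D-luciferin/ATP-analogue reagent.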
# [2] = ACEA_AR_antagonist_AUC_viability: ACEA Biosciences xCELLigence Real-Time Cell Analysis on Androgen Receptor Antagonism for Viability (AID 2283776);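 further: 22Rv1 human prostate cancer cells growing on impedance electrode plates; area under impedance growth curve at 80 h after dosing as viability; hits lower the growth signal relative to DMSO meaning cytotoxicity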
# In short: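 Viability endpoint from label-free cell-index monitoring: 22Rv1 cultures treated with an eight-point 1:4 dilution series starting at 100 uM final, AUC at 80 h fitted against DMSO.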
# [3] = ACEA_ER_AUC_viability: ACEA Biosciences xCELLigence Real-Time Cell Analysis on Estrogen Receptor Agonism for Viability (AID 2283782);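 further: continuous compound exposure with impedance area under curve over 80 h; hit means loss of impedance signal meaning reduced cell growth or viability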
# In short: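 T-47D human breast cells in phenol red-free RPMI1640 with 10% charcoal-stripped FBS were dosed with an 8-point 1:4 dilution series from 100 uM top final concentration, in duplicate. Impedance-based growth was followed for 80 h; AUC analysed versus DMSO.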
# [4] = ArunA_NOG_NucleusCount: ArunA Biomedical's Neurite Outgrowth (NOG) Assay for Nucleus Count (AID 2283756)
# In short: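 Human H9-derived differentiated neurons were exposed for 48 h right after seeding. Hoechst-stained nuclei gated by size and intensity were counted by automated high-content imaging as viable neurons. Loss of signal vs DMSO.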
# [5] = ArunA_NOG_NeuriteLength: ArunA Biomedical's Neurite Outgrowth (NOG) Assay for Neurite Length (AID 2283757)
# In short: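 Differentiated human H9-derived neurons were exposed for 48 h from seeding, then stained with Hoechst and βIII-tubulin. Automated high-content imaging gave total neurite length per valid neuron, counting processes >10 um. Loss of signal was scored versus DMSO.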
# [6] = ArunA_NOG_NeuritesPerNeuron: ArunA Biomedical's Neurite Outgrowth (NOG) Assay for Neurites Per Neuron (AID 2283758)
# In short: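 Differentiated human H9-derived neurons exposed to chemicals for 48 h from seeding, then stained with Hoechst and βIII-tubulin/DyLight 488. Automated imaging counted neurites (processes >10 um) per valid neuron; loss of signal versus DMSO scored.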
# [7] = ArunA_NOG_BranchPointsPerNeurite: ArunA Biomedical's Neurite Outgrowth (NOG) Assay for Branch Points Per Neurite (AID 2283759)
# In short: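 Automated image analysis traced neurites (processes >10 um) from valid cell bodies after Hoechst and βIII-tubulin staining. hNN cells from H9 embryonic stem cells, 48 h exposure. Fitted bidirectionally against DMSO.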
# [8] = STM_H9_NormalizedViability: Cytotoxicity Assessment at 120 hours in the Stemina devTOX quickPredict H9 human embryonic stem cell (hESC)-based Assay (AID 2283784)
# In short: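 Undifferentiated H9 hESCs kept pluripotent were exposed to compound, with media and chemical replaced every 24h. CellTiter-Fluor protease-substrate fluorescence was background-corrected and normalized per plate to the 0.1% DMSO vehicle; signal loss indicates reduced viability.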
# AR (gene 367) [9] = target: AR (gene 367) (UniProt P10275); assay: ACEA_AR_agonist_80hr: ACEA Biosciences xCELLigence Real-Time Cell Analysis on Androgen Receptor Agonism for Proliferation (AID 2283783);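 further: hits increase impedance growth signal above DMSO baseline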
# Chain of AR (gene 367) (P10275 whole entry, looked up): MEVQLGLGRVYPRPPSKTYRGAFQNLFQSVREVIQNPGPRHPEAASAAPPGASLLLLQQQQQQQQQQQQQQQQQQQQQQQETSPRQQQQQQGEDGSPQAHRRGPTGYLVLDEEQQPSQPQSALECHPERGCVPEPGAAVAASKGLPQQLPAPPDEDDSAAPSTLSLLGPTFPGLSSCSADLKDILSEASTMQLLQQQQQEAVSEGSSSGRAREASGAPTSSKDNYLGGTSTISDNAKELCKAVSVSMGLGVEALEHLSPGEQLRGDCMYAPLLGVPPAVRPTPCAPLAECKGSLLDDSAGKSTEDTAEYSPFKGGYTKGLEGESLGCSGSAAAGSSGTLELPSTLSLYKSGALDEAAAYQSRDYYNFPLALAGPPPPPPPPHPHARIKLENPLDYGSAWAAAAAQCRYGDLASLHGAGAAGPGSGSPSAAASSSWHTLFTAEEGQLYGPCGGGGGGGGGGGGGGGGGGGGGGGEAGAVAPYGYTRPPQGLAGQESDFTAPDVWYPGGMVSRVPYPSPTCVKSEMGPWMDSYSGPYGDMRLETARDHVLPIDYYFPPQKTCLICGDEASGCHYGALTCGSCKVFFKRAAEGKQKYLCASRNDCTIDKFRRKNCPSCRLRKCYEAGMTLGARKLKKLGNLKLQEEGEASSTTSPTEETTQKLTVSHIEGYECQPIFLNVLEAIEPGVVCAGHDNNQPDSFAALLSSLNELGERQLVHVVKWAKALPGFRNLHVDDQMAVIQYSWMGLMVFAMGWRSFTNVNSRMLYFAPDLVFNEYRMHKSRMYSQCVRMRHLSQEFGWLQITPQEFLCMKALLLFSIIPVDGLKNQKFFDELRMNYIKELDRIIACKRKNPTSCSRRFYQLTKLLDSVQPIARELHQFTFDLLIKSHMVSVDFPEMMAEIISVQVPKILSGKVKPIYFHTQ
# In short: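 22Rv1 human prostate cancer cells were seeded after preconditioning in assay medium and monitored overnight, then dosed in an eight-point 1:4 dilution series from 100 uM (≤0.5% DMSO). Impedance-based growth was read at 80 h, gain-of-signal versus DMSO.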
# AR (gene 367) [10] = target: AR (gene 367) (UniProt P10275); assay: ACEA_AR_antagonist_80hr: ACEA Biosciences xCELLigence Real-Time Cell Analysis on Androgen Receptor Antagonism for Proliferation (AID 2283787);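 further: hits lower the impedance growth signal relative to DMSO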
# In short: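 Impedance readout (RT-CES), 80 h post-dose; loss-of-signal vs DMSO baseline. 22Rv1 cells in assay medium. Compounds: 8-pt 1:4 series, max 100 uM final, up to 0.5% DMSO; n = 2.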
structure (smiles),measurement,setting,value
CCCCCCCCCCCCOC(=O)c1cc(O)c(O)c(O)c1,outcome,[1],inactive
same,AC50,[2],3.44 µM (active)
same,AC50,[3],2.97 µM (active)
O=C1OC2(c3ccccc31)c1cc(I)c(O)c(I)c1Oc1c2cc(I)c(O)c1I,AC50,[1],6.41 µM (active)
same,AC50,[3],18.5 µM (active)
same,outcome,[3],inactive
O=C(CCCN1CCC(O)(c2ccc(Cl)cc2)CC1)c1ccc(F)cc1,AC50,[4],78.9 µM (active)
same,AC50,[5],78.1 µM (active)
same,AC50,[6],77.9 µM (active)
same,AC50,[7],73.3 µM (active)
same,AC50,[2],53.7 µM (active)
same,outcome,[3],inactive
same,outcome,[8],inactive
CCCCc1oc2ccccc2c1C(=O)c1cc(I)c(OCCN(CC)CC)c(I)c1,AC50,[2],9.15 µM (active)
same,AC50,[3],11.5 µM (active)
same,AC50,[8],4.41 µM (active)
CCCCCCc1ccc(N)cc1,AC50,[1],77.1 µM (active)
same,outcome,[2],inactive
same,AC50,[3],50 µM (active)
same,outcome,AR (gene 367) [9],inactive
same,outcome,AR (gene 367) [10],inactive
O=C(O)c1cccc(C(=O)O)n1,outcome,[2],inactive
same,outcome,[3],inactive
O=C(c1ccccc1)c1ccccc1,outcome,AR (gene 367) [9],inactive
same,outcome,[8],inactive
CCCCCCC(C)(C)C(=O)O,outcome,AR (gene 367) [9],inactive
